Rows were chosen to be rich in hits. Some 7.4% of all compounds tested hit in one or more screens of this group.
FLuc inh = Firefly luciferase inhibition profiling of diverse chemical library using quantitative high-throughput screening; Luciferin 4-monooxygenase (Photinus pyralis), P08659; purified P. pyralis luciferase, luminescence, biochemical; Potency, µM (highest dose often 115 µM), usual class: inhibitors; actives 2.5% (n = 76,000); AID 1347043, 2019; also: nearly all actives have a fitted effect of over 65% in size
Target sequence (P08659 whole entry, looked up): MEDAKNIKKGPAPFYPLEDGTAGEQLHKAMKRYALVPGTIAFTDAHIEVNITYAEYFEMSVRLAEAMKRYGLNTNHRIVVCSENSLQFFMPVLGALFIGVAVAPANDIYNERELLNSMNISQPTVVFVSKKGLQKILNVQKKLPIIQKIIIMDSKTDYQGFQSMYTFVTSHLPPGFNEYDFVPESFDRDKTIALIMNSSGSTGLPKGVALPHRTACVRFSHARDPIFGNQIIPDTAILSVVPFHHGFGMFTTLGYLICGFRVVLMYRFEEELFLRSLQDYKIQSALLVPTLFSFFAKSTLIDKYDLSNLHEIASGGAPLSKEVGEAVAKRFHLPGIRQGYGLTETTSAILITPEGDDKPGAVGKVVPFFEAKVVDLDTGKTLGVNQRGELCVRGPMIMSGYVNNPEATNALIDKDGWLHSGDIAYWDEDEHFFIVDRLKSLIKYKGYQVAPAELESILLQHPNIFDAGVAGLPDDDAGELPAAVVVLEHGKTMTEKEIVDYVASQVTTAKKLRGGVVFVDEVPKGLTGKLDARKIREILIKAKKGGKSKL
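Luminescence read by CCD imaging after purified firefly luciferase (10nM final) was added to substrate buffer holding 10uM D-luciferin and 10uM ATP, pH 7.5, pre-dosed with compound.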
NIH3T3 tox = Cytotoxic Profiling in NIH 3T3 Cell Line of Diverse Libraries Using Quantitative High-Throughput Screening; Potency, µM (series often up to 96.7 µM), without a hit: at the top dose activity change, negative = cytotoxicity, hits mostly inhibitors; actives 4.3% (n = 94,000); NIH 3T3 viability, CellTiter-Glo ATP luminescence, 48-72 h; also: nearly all actives have a fitted effect of over 55% in size
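Cells were seeded at 400 per well, treated with pin-transferred compound, and kept 48 or 72 hr at 37 °C before CellTiter-Glo addition and luminescence imaging of cellular ATP.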
HEK293 viab = GF-AFC viability counterscreen for inhibitors of alpha-synuclein gene (SNCA) expression | HEK-293-SNCA-luc viability, GF-AFC fluorescence, 24 h | Potency, µM (titrated, usually from 57.1 µM), without a hit: at the top dose activity change, negative = cytotoxicity, usual class: cytotoxic | actives 0.12% (n = 150,000) | AID 1671193, 2021;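 also: 0% = DMSO-treated cells and -100% = medium-only wells without cells; nearly all actives have a fitted effect of over 30% in size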
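HEK-293-SNCA-luc cells (1500/well) plated 24 h, then exposed 24 h to a dilution series; GF-AFC added 30 min at 37C, fluorescence 405/540 nm; normalised to medium-only and DMSO wells, Hill fit.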
HEK cytotox = Cytotoxic Profiling in HEK 293 Cell Line of Diverse Libraries Using Quantitative High-Throughput Screening; HEK 293 viability, ATP luminescence (CellTiter-Glo), 48-72 h; Potency, µM (highest dose often 115 µM), without a hit: at the top dose activity change, negative = cytotoxicity, actives largely listed as inhibitors; actives 6.6% (n = 94,000); AID 1345083, 2018; also: nearly all actives have a fitted effect of over 60% in size
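HEK 293 cells at 250 cells/well were exposed to compounds by pintool transfer for 48 or 72 hr at 37 degree Celsius, 5% CO2. Viability was read as ATP-coupled luminescence with CellTiter-Glo after 10 min at room temperature.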
NPR1 antag = Natriuretic polypeptide receptor (hNpr1) antagonism - Primary qHTS | HEK293 hNpr1 GloSensor cGMP, ANP-stimulated luminescence | Potency, µM (titrated, usually from 46.3 µM), inactives show top-dose activity change, negative = inhibition, actives largely listed as inhibitors | actives 1.6% (n = 76,000); calls by dose curve; also: nearly all actives have a fitted effect of over 60% in size
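Compound pre-incubated 30 min at room temperature on GloSensor-loaded HEK293 cells stably carrying hNpr1 and the pGS-40F cGMP biosensor. Stimulation uses hNppA at 0.1 nM final; luminescence is taken at baseline and 20 min post-agonist.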
SNCA expr inh = Primary qHTS assay for inhibitors of alpha-synuclein gene (SNCA) expression; HEK-293 SNCA-luciferase knock-in, luminescence, 24 h; Potency, µM (doses to about 57.2 µM), without a hit: at the top dose activity change, negative = inhibition, usual class: inhibitors; actives 0.17% (n = 140,000); AID 1671194, 2021;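 also: plate controls were DMSO cells for no effect and cell-free wells for full effect; nearly all actives have a fitted effect of over 45% in size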
* hit, by the source's call; i = inactive; ? = inconclusive; / = no result shown; [ ] = remark or other dose. Unless noted, calls follow the shape of the dose curve; as a rule, active = well fitted curve in the direction sought with a large enough effect; inconclusive = small, poorly fitted or top-dose-only effect, or another doubt; inactive = no such curve, though single readings can be large; an effect the other way counts as inactive or inconclusive. Unless noted, % is scaled to controls: 0 for no effect and ±100 for the full control effect; potency is read from the fitted curve at half-maximal effect.

SMILES | FLuc inh | NIH3T3 tox | HEK293 viab | HEK cytotox | NPR1 antag | SNCA expr inh
CC1CCC2(CC1)NC(=O)N(CC(=O)Nc1cc(C(F)(F)F)ccc1Cl)C2=O (stereo not given) | i | -4% | -4% | -23% | 9% | 0%
CC1(CCCCc2ccccc2)COc2ccc(C(=O)N3CCOCC3)cc2N1 (stereo not given) | i | ? | 2%[87.6 µM] | ? | ? | ?
O=C(c1ccc(C(F)(F)F)cc1)N1CCC2(C1)C(=O)N(Cc1ccccc1)c1ccccc12 (stereo not given) | i | 25µM* | 3% | 22µM* | ? | -15%
COc1ccc(C(=O)Nc2ccc([C@H]3OCC(=O)N(Cc4nccn4C)[C@@H]3CO)cc2)cc1 | 40µM* | -16% | 8% | -18% | 6% | 23%
Cc1nn(-c2ccc(C(C)(C)C)cc2)c(C)c1[C@@H]1C=C[C@@H](NC(=O)NC(C)C)C1 | 14µM* | 45µM* | ? | 45µM* | ? | -15%[87.6 µM]
O=C(c1ccc(Oc2ccccc2)cc1)N1CCNc2cnc(Nc3cccc(C(F)(F)F)c3)nc2C1 | i | 25µM* | -10% | 22µM* | ? | ?
O=C(c1cc(F)ccc1F)N1CC(Oc2ccc(-c3nc(-c4ccccc4)no3)cc2)C1 | ? | -11% | 7% | ? | ? | 5%
CCOC(=O)N1CCC(COc2ccc3c(cnn3CCC(=O)O)c2)CC1 | ? | ? | 1%[87.6 µM] | i | 1%[70.6 µM] | 3%[87.6 µM]
COC(=O)NC1CCN(c2nccc(Nc3ccccc3OC)n2)CC1 | / | ? | -7% | 50µM* | / | 18%
COc1cccc(-c2ccnc(-c3nnc(C)n3Cc3ccccc3)c2)c1 | i | 79µM* | -5%[87.6 µM] | ? | -2%[70.6 µM] | 33%[87.6 µM]
O=C(CC(c1ccccc1)c1ccccc1Cl)N(Cc1cccnc1)C1CC1 (stereo not given) | i | ? | -12% | 35µM* | -26% | -20%
O=C(O)COc1ccc(-c2nccc3c2C(=O)N(Cc2c[nH]c4ccccc24)CC(COc2ccc(F)cc2F)O3)cc1 (stereo not given) | 45µM* | ? | -2% | i | 3% | 7%
COc1ccc(-c2cc(C[C@H]3CNCC[C@H]3CC(=O)N3CCOCC3)no2)cc1 | i | -17%[174 µM] | 4%[87.6 µM] | -22%[172 µM] | -9%[70.6 µM] | -3%[87.6 µM]
Cc1nn2c(c1-c1cccnc1N1CCOCC1)N(C(=O)Cc1ccc(Cl)cc1)CCC2 | i | ? | -5% | ? | 1% | ?
COC1CN(c2cccc(F)c2)C12CCN(C(=O)CC1CCCCC1)CC2 (stereo not given) | i | ? | -7% | 45µM* | -2% | -15%
Cc1ccc(C2Cn3nnc(C(=O)N4CCN(C(=O)c5ccco5)CC4)c3CO2)cc1 (stereo not given) | i | -12% | 9% | -5% | -3% | -19%
N#Cc1cccc(-c2ccnc(N[C@H]3CO[C@H]4[C@@H]3OC[C@H]4OC(=O)Nc3cccc(C(F)(F)F)c3)n2)c1 | i | -22% | ? | 28µM* | ? | ?
O=C(c1ccoc1)N1CCC2(CC1)N=C(c1ccccc1)NO2 | i | i | -3% | 0% | 2% | -15%
O=C(Nc1cccc(C(F)(F)F)c1)N[C@H]1CO[C@H]2[C@@H]1OC[C@@H]2n1nnnc1Oc1ccc(-n2ccnc2)cc1 | i | 22µM* | -27% | 32µM* | ? | ?
COc1cccc(-c2nnnn2[C@H]2CO[C@H]3[C@@H]2OC[C@@H]3NC(=O)c2ccc(N(C)C)cc2)c1 | ? | ? | 2% | ? | 16µM* | 44%
O=C(Nc1cccc(C(F)(F)F)c1)N[C@H]1[C@H](O)[C@@H](N2CCOCC2)[C@@H]2OC[C@H]1O2 | i | -8%[174 µM] | 1%[87.6 µM] | -8%[172 µM] | -1%[70.6 µM] | -8%[87.6 µM]
O=C1N2CCCC2CN1C1CCN(Cc2ccc(F)cc2)CC1 (stereo not given) | i | -15%[138 µM] | 11%[87.6 µM] | -24%[172 µM] | -3%[70.6 µM] | 15%[87.6 µM]
COc1ccc(C(=O)N[C@@H]2CCC[C@@H]2C(=O)NCc2cc(F)cc(F)c2)cn1 | i | 5% | -16% | 2% | 9% | 35%
CCC/C=C/c1cc2c(C=O)c(O)c(CC=C(C)C)cc2o1 | / | / | -23% | / | / | /
c1ccc(CN2CCNc3cc(Nc4ccc(N5CCOCC5)cc4)ncc3C2)cc1 | i | ? | ? | 89µM* | -11%[70.6 µM] | 9%[87.6 µM]
SMILES | FLuc inh | NIH3T3 tox | HEK293 viab | HEK cytotox | NPR1 antag | SNCA expr inh
COc1cccc(CC(=O)N2CCN(c3cc(C(F)(F)F)ncn3)CC2)c1 | i | -23% | -8% | ? | -22% | 1%
O=C(NC[C@H]1Cn2c(-c3ccc(Cl)cc3)cnc2CO1)c1cccnc1 | ? | ? | -13%[87.6 µM] | 22µM* | -4%[70.6 µM] | -10%[87.6 µM]
COC(=O)[C@@H]1Cc2nc[nH]c2CN1C(C)C | i | 71µM* | 1%[87.6 µM] | ? | 2%[70.6 µM] | 11%[87.6 µM]
O=C(CCc1ccccc1)N1CCNc2cnc(Nc3cccnc3)nc2C1 | i | ? | 1%[87.6 µM] | i | 8%[70.6 µM] | -12%[87.6 µM]
CN1CC(=O)N(c2ccccc2F)Cc2c(NCCc3ccc(Cl)cc3)ncnc21 | i | 40µM* | -13% | 45µM* | -15% | ?
O=C(Cn1nc2c(cc1=O)CCCCC2)NCc1nc2ccccc2[nH]1 | i | 4% | -10% | -5% | 0% | -8%
NCc1ccc(-c2cccc(Cl)c2)cc1 | / | 32µM* | -21%[87.6 µM] | 45µM* | / | 34%[87.6 µM]
COc1cccc([S+](=O)([O-])N2CCN(C(=O)c3nc4cccnc4n(CC(C)C)c3=O)CC2)c1 | / | -23% | -3% | 0% | / | -21%
O=C(CO)NC1CC(=O)N(Cc2ccccc2C(F)(F)F)C1 (stereo not given) | i | -2% | 0% | 1% | -1% | -17%
COc1cccc(C(=O)NC(C(=O)N2CCCCC2)C2CCN(C(=O)c3cccc(F)c3)CC2)c1 (stereo not given) | i | -24% | -9% | -10% | 5% | 9%

Screening results deposited in PubChem by National Center for Advancing Translational Sciences (NCATS).
